Test [1] in a line: Tanguay_ZF_120hpf_TR_legacy: (Legacy) Oregon State University Tanguay Lab 120 Hour Post-fertilization zebrafish Assay for Touch Response (AID 2283667). An outline of the steps:
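5D WT embryos; static exposure to 120 hpf, 28C, sealed/dark; DMSO 0.64% v/v final. TR scored present/absent; dead embryos excluded. Pos ctrl 5uM trimethyltin chloride.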

The nature of test [2]: Tanguay_ZF_120hpf_ActivityScore_legacy: (Legacy) Oregon State University Tanguay Lab 120 Hour Post-fertilization zebrafish Assay Score for Activity (AID 2283742). An outline of the steps: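 Embryos are staged, enzymatically dechorionated at 4 hpf, placed individually at 6 hpf, then held in test chemical (0.64% DMSO) at 28C until 120 hpf. Mortality and malformations are scored by brightfield, with non-mortality endpoints skipped for dead embryos.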

The nature of test [3]: CEETOX_H295R_MTT_cell_viability: Viability Assessment in the CeeTox HT-H295R MTT Assay (AID 2283718; active = hit-call score of the fitted dose curve at least 0.9, where 1 is the maximum; inactive = score below 0.9). An outline of the steps:
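MTT reduction (0.5 mg/ml, 4 h at 37 C; absorbance at 570 and 650 nm) gave viability as background-corrected percent change versus controls. H295R cells had 48 h forskolin (10 uM) prestimulation, then 48 h chemical exposure at 0.1% DMSO.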

Results filed as inconclusive are left out. Activity calls are given as the source filed them. The calls were made as follows, unless noted: active = hit-call score of the fitted dose curve at least 0.9, where 1 is the maximum; inconclusive = response in the unintended direction; inactive = score below 0.9.

On to `CC(=O)c1ccc2c(c1)[C@H](NC(=O)c1ccc(F)cc1)[C@@H](O)C(C)(C)O2`, for which the molecule was called inactive in test [1] and in test [2].

As for `CC1=CC(=O)CC(C)(C)C1`, the result in test [3] and in test [2] was inactive.

As to `CCCCCCCCO`, the call in test [1], in test [3] and in test [2] was inactive.

The values above are taken from PubChem BioAssay (EPA / NIEHS).
